HEK293 cAMP cs – raises cAMP in parental HEK293 cells, TSHR agonist counter-screen. 73,000 compounds, 2.5% hits. Potency, µM (titrated, usually from 57.1 µM), for inactives: at the highest dose activation, most hits filed as activators. parental HEK293 CNG cAMP sensor, membrane potential fluorescence. AID 938; active = well fitted activation curve with a large enough effect; inconclusive = small, poorly fitted or top-dose-only effect; inactive = no such curve, though single readings can be large or run the other way; note: % of control where 0% means no effect; nearly all actives have a fitted effect of over 55% in size
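Parental HEK 293 cells stably expressing a modified CNG channel (no TSHR) report cAMP rise as membrane depolarization. Membrane potential dye with 100 uM RO 20-1724 was loaded for 60 min at room temperature, then compound added for 30 min; fluorescence read at 590 nm.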
IkB signaling – inhibitors of IkB signaling in ABC-DLBCL cells. ABC-DLBCL IkBa-CBG/CBR dual luciferase ratio, 4 h; response scale: scaled: untreated 0%, proteasome inhibitor 100%. Potency, µM (titrated, usually from 57.1 µM), for the others: top-dose IkBa stabilization activation. 110,000 compounds, 0.04% hits. AID 445; active = well fitted curve in the direction sought with a large enough effect in the signal ratio, not every such curve was filed as active; inconclusive = small, poorly fitted or top-dose-only effect, or a change in a side signal; the % refers to the signal ratio;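 note: the direction sought is a rising ratio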
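Curves were fitted separately to fusion (green), unfused (red) and ratio luminescence, then classed by r2, magnitude and activity. Cells: OCI-Ly3, 4 h compound plus doxycycline at 37C; 10 uM MG-132 defined full response.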
CRE-bla Fsk – modulators of forskolin-stimulated CRE signaling in CHO cells | 71,000 compounds, 2.5% hits | Potency, µM (highest dose often 38.2 µM), inactives show at the top dose activity change, negative = inhibition, actives largely listed as activators | CHO CRE-bla reporter (cAMP response element driving beta-lactamase), forskolin EC10, beta-lactamase ratio; active = well fitted activation curve with a large enough effect in the signal ratio, with a control signal flat, not every such curve was filed as active; inconclusive = small, poorly fitted or top-dose-only effect, or effect the other way, or a change in a side signal; the % refers to the signal ratio; note: % of control where 0% means no effect
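Modulation of forskolin-driven signalling is measured in CHO cells carrying a CRE-controlled beta-lactamase reporter. Cells are stimulated with EC10 NKH 477 in the presence of titrated compound for 3 h at 37 °C, then loaded with CCF4 for 2 h at room temperature.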
Hsp90 Hop PPI – changes Hsp90-Hop TPR2A binding signal, up or down. AlphaScreen TPR2A-His6 binding biotin-Hsp90 C-terminal peptide. Potency, µM (top dose mostly 57 µM), for inactives: at the top dose activity change, negative = inhibition. 71,000 compounds, 0.44% hits. AID 595; active = well fitted curve in either direction with a large enough effect; inconclusive = small, poorly fitted or top-dose-only effect, or another doubt; note: % is set by controls: 0 for no effect and ±100 for the full control effect
TSHR ag – agonists of human thyroid stimulating hormone receptor; HEK293-CNG-TSHR cells (CNG channel as cAMP sensor), membrane potential dye, cAMP; 73,000 compounds, 0.48% hits; P16473; Potency, µM (top dose mostly 57.1 µM), inactives show at the highest dose activation, actives largely listed as activators; active = well fitted activation curve with a large enough effect in the main read-out, with a control signal flat, not every such curve was filed as active; inconclusive = small, poorly fitted or top-dose-only effect, or a change in a side signal; inactive = no such curve, though single readings can be large or run the other way; % of control where 0% means no effect;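 note: the control signal comes from parental cells without the receptor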
Target sequence (P16473 whole entry, looked up): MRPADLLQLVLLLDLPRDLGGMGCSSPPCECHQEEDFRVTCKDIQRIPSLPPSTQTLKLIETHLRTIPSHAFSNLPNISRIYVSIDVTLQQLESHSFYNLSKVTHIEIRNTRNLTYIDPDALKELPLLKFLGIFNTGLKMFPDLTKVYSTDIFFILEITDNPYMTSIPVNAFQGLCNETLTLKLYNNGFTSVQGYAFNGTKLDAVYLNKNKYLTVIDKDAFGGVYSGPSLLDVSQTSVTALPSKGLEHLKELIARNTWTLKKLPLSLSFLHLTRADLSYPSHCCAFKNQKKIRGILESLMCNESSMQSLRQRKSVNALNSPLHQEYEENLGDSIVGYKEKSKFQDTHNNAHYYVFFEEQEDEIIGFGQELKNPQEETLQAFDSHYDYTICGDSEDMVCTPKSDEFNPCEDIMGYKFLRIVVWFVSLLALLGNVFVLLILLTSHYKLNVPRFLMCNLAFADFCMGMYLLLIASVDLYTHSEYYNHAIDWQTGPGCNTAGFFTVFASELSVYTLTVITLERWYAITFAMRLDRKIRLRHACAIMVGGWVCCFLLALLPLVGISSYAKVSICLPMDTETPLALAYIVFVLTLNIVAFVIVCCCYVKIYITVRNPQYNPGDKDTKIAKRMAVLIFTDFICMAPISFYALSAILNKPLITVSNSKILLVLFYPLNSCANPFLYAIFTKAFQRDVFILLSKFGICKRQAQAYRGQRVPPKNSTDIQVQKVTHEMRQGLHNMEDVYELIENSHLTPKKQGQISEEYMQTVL
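HEK 293 cells stably expressing TSHR and a modified CNG channel, with CNG-only parental cells as counterscreen, were preloaded 60 min at room temperature with membrane potential dye containing 100 uM RO 20-1724. Compound exposure was 30 min, and depolarization was read as fluorescence at 590 nm.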
The depositor's hits bear a star; ? = inconclusive; · = no result given; ! = a repeat was not active; [ ] = remark or other dose. A selection: hits, their analogues and other compounds. The true share with any hit is near 3.5%. Potency is the fitted concentration of half-maximal effect.

SMILES	HEK293 cAMP cs	IkB signaling	CRE-bla Fsk	Hsp90 Hop PPI	TSHR ag
COc1ccccc1CNS(=O)(=O)c1cc(C(=O)Nc2cccc(C(F)(F)F)c2)ccc1F	·	0%	·	·	·
O=C(C1Cc2ccccc2CN1S(=O)(=O)c1ccc(F)cc1)N1CCCCCC1 (stereo not drawn)	?	?	2%	1%	?
CCc1cc2c(CN3CCN(CC)CC3)cc(=O)oc2cc1O	7%	-1%	?	-4%	12%
COCCCNC(=O)c1cc2c(-c3ccc(Cl)cc3)nn(C)c2s1	6%	-1%	3.2µM*	-4%[2.3 µM]	8%
Cc1sc2ncn(CC(=O)N3CCN(c4ccccc4F)CC3)c(=O)c2c1S(=O)(=O)N1CCN(c2ncccn2)CC1	·	2%	·	·	·
Cc1c(C(=O)NCc2ccccc2)oc2c1-c1[nH]ncc1CC2	·	1%	·	·	·
COc1ccc2c(c1OC)C(=O)N(c1ccccn1)C2	19%	4%	10µM*	?	6%
CCc1c(O)nc(SCC(=O)Nc2ccc3c(c2)CCC3)[nH]c1=O	25µM*	1%	-3%	0%	?
O=C1CCC(=O)N1CN(C(=O)c1ccco1)c1ccccc1	5%	4%	4%	2%	-1%
COC(=O)N1CCC2(CCN(C(=O)Nc3ccccc3)CC2)CC1	?	2%[11.4 µM]	-12%	-2%	?
CCOC(=O)CNC(=O)c1cn(C)c(=O)c2cc(OC)c(OC)cc12	20%	0%	?	-3%	-1%
CCOC(=O)c1c(N)sc(C(=O)N(C)C)c1C	-4%	0%	15%	-3%	-1%
CC(C)c1nc(-c2c(N)n(C)c(=O)n(C)c2=O)sc1C(=O)C(C)(C)C	16µM*	0%	2%	0%	?
O=c1c2cnn(-c3ccc(F)cc3)c2ncn1Cc1ccccc1Cl	·	1%	·	·	·
O=C(O)/C=C\C(=O)N1Cc2cc3ccccc3nc2C1	-1%[11.4 µM]	0%[11.4 µM]	3%[7.6 µM]	-6%[11 µM]	-2%[11.4 µM]
CNc1ncnc2ccc(-c3ccccc3C)cc12	2µM*	3%[11.4 µM]	?	-4%	?
COc1ccccc1-c1cncnc1NCCNC(C)=O	9%	0%[11.4 µM]	0%	-13%	0%
CC(C)Oc1ccccc1C1CC(=O)Nc2cc3c(cc21)OCO3 (stereo not drawn)	?	?	5µM*	?	?
NCCC[C@@H](CC(=O)N[C@@H]1CCCC[C@H]1C(=O)N[C@H](CC(=O)N[C@@H](CCC(=O)O)CC(=O)O)Cc1ccccc1)NC(=O)C[C@H](Cc1ccccc1)NC(=O)[C@@H]1CCCC[C@H]1N	0.032µM*	0%	-16%	-21%	?
O=C(Nc1nc(-c2nc3ccccc3s2)cs1)C1COc2ccccc2O1 (stereo not drawn)	?	?	4µM*	3%	?
COc1ccccc1-n1c(SC)nc(O)cc1=O	32µM*	1%	-11%	-1%[2.3 µM]	?
CC(C)=CCC/C(C)=C/CO/N=C1/C[C@@H](O)[C@@H](O)[C@@H]2[C@@H]3C(=O)N(Cc4ccc5c(c4)OCO5)C(=O)[C@H]3CC[C@H]12	9%[11.4 µM]	·	·	·	-7%[11.4 µM]
COCC(=O)N1CCC2(CCCN(C(=O)Nc3ccc(OC)cc3)C2)CC1	7%	2%[11.4 µM]	-2%	0%	3%
Cc1ccc(S(=O)(=O)c2c(N)n(/N=C/c3ccco3)c3nc4ccccc4nc23)cc1C	2%	6%	10µM*	-5%	-4%
Cc1ccc(-c2nnc(CSc3nnc(COc4ccccc4)n3-c3ccccc3)o2)cc1	25µM*	?	1%	-1%	?
SMILES	HEK293 cAMP cs	IkB signaling	CRE-bla Fsk	Hsp90 Hop PPI	TSHR ag
O=C1c2ccccc2-c2nc3ncnn3c(-c3ccccc3Cl)c21	5%	-4%	13µM*	-7%	-12%
CCn1cc2c(c1-c1cccc(C)c1)c(=O)n(C)c(=O)n2C	1%	3%	11%	-3%	3%
CCOC(=O)c1[nH]c2ccccc2c1NC(=O)c1ccc(OC)c(OC)c1	·	-1%	·	·	·
Cn1cccc1-c1nc2ccccc2n1Cc1ccccc1	32µM*	4%	2%	-15%	?
CCCSCCCNC(=O)c1cc2n(n1)CCCN(Cc1ccc(C)cc1)C2=O	·	1%	·	·	·
COc1ccc(-c2cc3nc4c(c(N5CCC6(CC5)OCCO6)n3n2)CCCC4)cc1	?	?	2µM*	10%	?
CC(C)=C1C2C=CC1C1C(=O)N(c3ccc4c(c3)OCO4)C(=O)C21 (stereo not drawn)	3%[11.4 µM]	0%	?	-6%[11 µM]	2.5µM*
COc1cccc(-c2nc(NCc3ccccc3)c3ccccc3n2)c1	32µM*	7%[11.4 µM]	-14%	-7%	?
COc1ccc(/C=N/n2c(SC)nnc2-c2ccccc2)cc1C	25µM*	?	?	-1%	?
CCCCOc1ccccc1Cn1c(=O)oc2ccc(C)cc21	16µM*	4%	0%	?	?
COc1c(-c2ccccc2)oc2c(ccc3occc32)c1=O	40µM*	-1%[11.4 µM]	6%	3%	?
O=C1c2ccccc2S(=O)(=O)N1Cc1nnc(-c2ccccc2Br)o1	?	0%	?	3%	?
CCOC(=O)C1CCN(C(=O)c2c(C)nn(-c3ccc(F)cc3)c2-n2cccc2)CC1	·	1%	·	·	·
O=C(c1cccc(F)c1)N1CCC[C@@]2(CCN(C(c3ccccc3)c3ccccc3)C2)C1	?	0%[11.4 µM]	7%	?	?
Cc1ccc(-c2nnc(CSc3nnc(COc4ccccc4)n3-c3ccc(C)cc3)o2)cc1	25µM*	5%	11%	0%	?
COc1cccc(Cn2c(=O)c(-c3cccc(F)c3)nc3cncnc32)c1	8%	-2%[11.4 µM]	?	-14%	-2%
Nc1ccn([C@H]2O[C@@H](COP(=O)(O)O)[C@@H](O)[C@H]2O)c(=O)n1	-4%[11.4 µM]	2%[11.4 µM]	-2%[7.6 µM]	-4%[11 µM]	2%[11.4 µM]
O=C(NCc1ccco1)c1cccn2c(=O)c3sccc3nc12	18%	?	13µM*	-4%	·
O=C1C(Cl)=C(Sc2nnc3c4ccccc4c4ccccc4c3n2)C(=O)c2ccccc21	-8%[11.4 µM]	?	12%[7.6 µM]	-13%[11 µM]	-3%[11.4 µM]
CCCC/C=C/C(NC(=O)c1ccc(C(=O)OC)cc1)c1ccccc1 (stereo not drawn)	25µM*	·	5%	-3%	?
CCCn1c(-c2ccc(F)cc2)nc2c(NCCN(C(C)C)C(C)C)nc(C)nc21	13µM*	·	8%	-2%	?
COc1ccc(C(C)=O)cc1COC(=O)c1cc(C)oc1C	25µM*	1%	?	5%	?
O=C(Oc1ccc(N(Cc2cccs2)C2=NS(=O)(=O)c3ccccc32)cc1)c1ccco1	7%	4%	-5%	-4%	5%
CCc1ccc(C2=NN(CCC(=O)NCCc3ccc(OC)c(OC)c3)C(=O)CC2)cc1	·	-2%	·	·	·
COc1cccc(-c2nc(NCc3cccnc3)c3ccccc3n2)c1	11%	-1%[11.4 µM]	13µM*	1%	32µM*
Cc1ccccc1-c1ccc2ncnc(NCc3cccs3)c2c1	4µM*	3%[11.4 µM]	-19%	2%	?
Cc1cnc(CNc2nc(-c3ccc(C(=O)N(C)C)cc3)nc3ccccc23)cn1	-2%	-4%[11.4 µM]	7.9µM*	0%	28%
C[C@@H](C(=O)NCCF)[C@H]1C[C@]1(C)[C@H](NC(=O)OCc1ccccc1)c1ccccc1	16µM*	·	-16%	-7%	?

Bioassay records: PubChem BioAssay, National Center for Advancing Translational Sciences (NCATS)
